Bioassay records: PubChem BioAssay, Broad Institute
This is a sample that favours compounds with a hit; in the whole collection about 3.1% have one here.
esBAF inh = SWI/SNF esBAF complex inhibition; reporter increase, % at 12.5 µM; actives 2% (n = 350,000); mouse ES cells, Bmi1-luciferase knock-in reporter, 24 h; 100% = twice the neutral-well signal; in the data active = activation above about 40%; inconclusive = no clear call, values can overlap the other calls;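 also: 0% = median of the plate's neutral control wells and 100% = double that signal; a rise in the Bmi1 reporter signal indicates esBAF inhibition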
C2C12 statin = suppression of simvastatin myotoxicity; AID 602340; C2C12 myotubes + simvastatin, ATP luminescence, 48 h; scaled: DMSO 0, geranylgeraniol control 100; rescue of ATP level, % at 7.49 µM; actives 0.78% (n = 330,000);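 active = mean ATP rescue above about 67%, or every replicate alone reaching that limit, limit read from the data, passing the limit was not always enough; inconclusive = no clear call, values can overlap the other calls; inactive = mean under the limit and some replicate under it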;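 also: myotubes were challenged with 10 µM simvastatin during compound exposure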
Rtt109 HAT inh = C. albicans Rtt109 histone acetyltransferase inhibition | Q5AAJ8 | purified Rtt109/Vps75, ThioGlo CoA-SH fluorescence, 4 h | inhibition, % at 34.9 µM | actives 0.16% (n = 330,000);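 active = inhibition of at least 50% in every replicate; inconclusive = best replicate reaches 50% inhibition but some replicates fall short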
Target sequence (Q5AAJ8 whole entry, looked up): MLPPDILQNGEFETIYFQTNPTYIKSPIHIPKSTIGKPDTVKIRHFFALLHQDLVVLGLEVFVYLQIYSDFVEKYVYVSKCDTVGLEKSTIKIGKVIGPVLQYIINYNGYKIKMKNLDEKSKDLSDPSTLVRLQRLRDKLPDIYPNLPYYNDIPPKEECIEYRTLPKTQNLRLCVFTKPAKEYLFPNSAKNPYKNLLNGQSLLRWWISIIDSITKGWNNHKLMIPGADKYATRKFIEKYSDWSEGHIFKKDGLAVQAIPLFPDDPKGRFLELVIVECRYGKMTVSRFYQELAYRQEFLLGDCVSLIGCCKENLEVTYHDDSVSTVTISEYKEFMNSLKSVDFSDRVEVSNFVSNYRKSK
Wnt bcat act = Wnt/beta-catenin pathway activation | Wnt/beta-catenin reporter cell assay, activator, plate reader | activation, % at 9.35 µM | actives 1.2% (n = 300,000); in the data active = activation above about 30%, passing the limit was not always enough; inconclusive = no clear call, values can overlap the other calls;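 also: 0% = neutral control wells and 100% = positive control wells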
MITF TRPM1 HTS = increases MITF-driven TRPM1 promoter luciferase signal | SK-MEL-5 TRPM1-promoter luciferase, 24 h; % of positive control, neutral wells = 0 | actives 0.75% (n = 300,000) | activation, % at 12.5 µM;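 active = mean activation of at least 80% with every replicate also reaching 80%; inconclusive = mean reaches 80% but some replicate falls short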;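 also: 0% = neutral control wells and 100% = parthenolide positive control wells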
* marks the source's active call; other numbers are inactive results; ? = inconclusive; nt = no result shown.

SMILES	esBAF inh	C2C12 statin	Rtt109 HAT inh	Wnt bcat act	MITF TRPM1 HTS
N/C(=N\OC(=O)COc1ccc(Br)cc1Cl)c1ccncc1	nt	nt	-8	67*	130*
O=C(Nc1ccc2c(c1)OCCO2)C1CC(c2ccccc2Cl)=NO1 (stereo not given)	60*	-2	-2	11	?
O=C(c1ccc(-c2ccc([N+](=O)[O-])cc2)o1)N1CCCCCCC1	20	-1	24	26	17
COc1ccc(/C=C2\N=C(SC)SC2=O)cc1OC	-7	107*	2	0	4
CCOC(=O)N1CCN(C(=O)c2cc(COc3cccc(C(C)=O)c3)on2)CC1	42*	-10	-4	10	10
C[C@@H]1CN([C@@H](C)CO)C(=O)c2cc(Br)cnc2O[C@@H]1CN(C)CC1CCCC1	nt	-30	nt	nt	nt
CNC[C@@H]1Oc2ccc(NS(=O)(=O)c3c(C)noc3C)cc2C(=O)N([C@@H](C)CO)C[C@H]1C	-1	8	nt	nt	nt
CC(C)c1ccc(NC(=O)c2ccccc2NC(=O)C2CCCCC2C(=O)O)cc1 (stereo not given)	64*	-4	1	35*	49
O=C(c1ccc(Cl)s1)N1CCc2ccccc21	27	-8	-5	nt	67
CCOc1cccc(C(=O)Nc2cccc(C(C)=O)c2)c1	-9	-6	-6	15	10
C[C@H]1CN([C@@H](C)CO)C(=O)Cc2cc(NC(=O)Nc3ccc(C(F)(F)F)cc3)ccc2O[C@H]1CN(C)S(=O)(=O)c1ccccc1	2	-169	nt	nt	nt
C[C@@H]1CN([C@@H](C)CO)C(=O)c2cccc(NC(=O)C3CCCCC3)c2O[C@H]1CN(C)C(=O)Nc1ccc(F)cc1	-2	21	nt	nt	nt
COc1ccc(S(=O)(=O)Nc2ccc3c(c2)C(=O)N([C@H](C)CO)C[C@@H](C)[C@@H](CN(C)Cc2ccccc2)OCCCC[C@@H](C)O3)cc1	-3	nt	nt	nt	nt
Cc1noc(C)c1NC(=O)N(C)C[C@@H]1Oc2ccc(NC(=O)NC(C)C)cc2CC(=O)N([C@@H](C)CO)C[C@@H]1C	-8	-12	nt	nt	nt
COc1cc2c(cc1OC)C(c1cccs1)CC(=O)N2 (stereo not given)	3	12	-14	1	nt
CC(C)N(Cc1nccn1C)C(=O)CCc1nnc(CCCc2ccccc2)o1	nt	nt	5	69*	56
Cc1onc(-c2ccccc2Cl)c1C(=O)N1CCN(c2nc3ccccc3s2)CC1	-4	3	nt	44*	-22
CCCN1[C@@H]2Cn3c(ccc(/C=C/c4ccccc4)c3=O)[C@H]1[C@@H](C(=O)NCc1ccccn1)[C@@H]2CO	6	17	nt	nt	nt
CCOC(=O)N1CCN(Cc2c(O)ccc3ccccc23)CC1	-8	5	133*	0	0
Cc1cccc(S(=O)(=O)N[C@@H]2CC[C@H](CCNC(=O)c3cnccn3)O[C@H]2CO)c1	3	-12	nt	nt	nt
Clc1cccc(CNc2ccn3nc(-c4ccc(OCc5ccccc5)cc4)cc3n2)c1	17	2	nt	1	nt
COc1ccc(NC(=O)C/C(C)=N/NC(=O)c2cccs2)c([N+](=O)[O-])c1	2	-1	3	2	-4
CCCOC1CCCN(C(=O)c2cc(COc3ccc(F)c(F)c3)on2)C1 (stereo not given)	47*	3	10	21	90*
C[C@@H]1CCCCO[C@@H](CN(C)CC2CC2)[C@@H](C)CN([C@H](C)CO)C(=O)c2cc(NC(=O)Cc3ccccc3)ccc2O1	-2	nt	nt	nt	nt
COc1ccc(C(=O)OCc2cc(=O)n3c(C)csc3n2)cc1F	73*	-4	-6	19	106*
SMILES	esBAF inh	C2C12 statin	Rtt109 HAT inh	Wnt bcat act	MITF TRPM1 HTS
CC(=O)C(Sc1nn(C)c(=S)s1)C(=O)Nc1ccccc1 (stereo not given)	77*	-3	-4	nt	18
C[C@H](CO)N1C[C@H](C)[C@H](CN(C)S(C)(=O)=O)Oc2ccc(N(C)C)cc2CC1=O	0	-17	nt	nt	nt
Cc1noc(C)c1S(=O)(=O)Nc1ccc2c(c1)CC(=O)N([C@@H](C)CO)C[C@H](C)[C@@H](CN(C)S(C)(=O)=O)O2	3	-1	nt	nt	nt
CCc1nc2oc3ccccc3c(=O)c2c(=O)n1-c1ccccc1	30	0	10	53*	35
Cc1c(C(=O)N2C[C@@H](C)O[C@@H](C)C2)oc2c(F)cccc12	70*	-5	1	12	73
CC(C)OC(=O)c1ccc(NC(=O)c2ccco2)cc1	61*	nt	5	19	110*
Cc1noc(C)c1-c1ccc(C(=O)Nc2cccc(C(F)(F)F)c2)c2occc12	53*	-6	nt	-1	nt
C/C(=N/NC(=O)c1nnn(-c2nonc2N)c1-c1ccccc1)c1ccc2c(c1)OCO2	-8	-45	-14	-1	2
CCCOc1cc(C)c(Cl)cc1S(=O)(=O)N(CC)CC	-2	108*	5	nt	7
CCCCn1c(CN2CCN(C(=O)OCC)CC2)nc2c1c(=O)n(C)c(=O)n2C	-4	-3	0	42*	-8
COc1ccc(NC(=O)N(C)C[C@@H]2Oc3ccc(NC(=O)Nc4ccccc4)cc3C(=O)N([C@@H](C)CO)C[C@H]2C)cc1	3	9	nt	nt	nt
O=[N+]([O-])c1nn(-c2ccc3c(c2)OCCO3)n(O)c1=NC1CCCCCC1	15	55	-2	nt	17
C[C@@H]1CN([C@H](C)CO)C(=O)c2cc(NC(=O)Cc3ccccc3)ccc2O[C@@H](C)CCCCO[C@H]1CN(C)C(=O)Nc1cccc2ccccc12	3	38	nt	nt	nt
CCn1c(SCC(=O)Nc2cc(OC)c(OC)c(OC)c2)nnc1-c1cccs1	2	23	63*	-5	10
COc1cccc(OC)c1-c1nn2c(-c3ccco3)nnc2s1	54*	-3	3	nt	nt
COc1ccc(CNC(=O)C[C@@H]2C[C@@H]3c4cc(NC(=O)CC5CC5)ccc4O[C@@H]3[C@H](CO)O2)cc1	0	-3	nt	nt	nt
COc1ccc(OC)c(S(=O)(=O)NCc2cccnc2)c1	9	126*	-4	nt	-6
COc1ccc(NC(=O)Nc2ccc3c(c2)CC(=O)N([C@H](C)CO)C[C@H](C)[C@@H](CN(C)C(=O)NC2CCCCC2)O3)cc1	0	-21	nt	nt	nt
Cc1ccc(S(=O)(=O)Nc2ccc3c(c2)C(=O)N([C@H](C)CO)C[C@H](C)[C@H](CN(C)Cc2ccc(C(=O)Nc4ccccc4N)cc2)O3)cc1	-19	82*	nt	nt	nt
NCC[C@H]1CC[C@H](NC(=O)C2CCCCC2)[C@@H](CO)O1	-5	7	nt	nt	nt
CN(C(=O)COC(=O)c1cccc(Cl)c1)C1CCS(=O)(=O)C1 (stereo not given)	1	7	-9	-1	7
COc1cccc(C(=O)CN2C3=NCCCN3c3ccccc32)c1	-3	134*	-6	nt	3
Cc1c(Br)c([N+](=O)[O-])nn1CC(=O)NCc1ccccc1	7	50	2	2	3
O=C1CCC(=O)N1CCC(c1ccc(F)cc1)c1ccco1 (stereo not given)	-4	-5	1	-1	0
CCCNC(=O)N[C@H]1CC[C@H](CCn2cc(C3CC3)nn2)O[C@@H]1CO	-3	-3	nt	nt	nt
COc1cc2c(cc1NC(=O)c1cccc(S(=O)(=O)N(C)C)c1)oc1ccccc12	nt	nt	-5	41*	21
CCC(=O)Nc1cc(OC)cc(OC)c1	1	2	-5	1	-6
C[C@H](CO)N1C[C@H](C)[C@@H](CN(C)S(C)(=O)=O)Oc2ncc(C3=CCCCC3)cc2C1=O	nt	5	nt	nt	nt
[O-]/[N+](=C\C=C\c1ccccc1)c1ccccc1	34	14	0	29	94*
CC1=NN(c2ccccc2)C(=O)/C1=C/c1ccc[nH]1	50*	-9	-1	nt	18
